Bioassay records from PubChem.
TEAD-YAP inh – TEAD-YAP interaction inhibition; HEK-TIYL cells, TEAD-Gal4/YAP UAS-luciferase luminescence; inhibition, % at 9.12 µM; 640,000 tested, 1.4% active; AID 1259422; in the data active means inhibition above about 32%;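 further: 0% = median of test compound wells and 100% = reference inhibitor wells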
MITF inh – human MITF inhibition, primary screen; O75030; AlphaScreen MITF homodimerization, bead proximity signal; inhibition, % at 2.6 µM; 650,000 tested, 0.91% active; in the data active means inhibition above about 50%;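 further: 0% = vehicle wells with protein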
FBW7 act – activators of human E3 ligase FBW7; 650,000 tested, 0.13% active; AlphaScreen FBW7–phospho-cyclin E peptide binding, activator screen; normalized activity (activation), % at 26.1 µM; Q969H0; AID 1259310; in the data active means normalized activity above about 1.9%;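 further: purified mutant Fbw7 with reduced substrate affinity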
GPR151 activ – activators of human GPR151. AID 1508602. activation, % at 11.2 µM. Q8TDV0. 650,000 tested, 1% active. PathHunter beta-arrestin GPR151 cells, luminescence; in the data active means activation above about 4.9%;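 further: 0% = median of compound wells and 100% = cells with positive control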
Target sequence (Q8TDV0 whole entry, looked up): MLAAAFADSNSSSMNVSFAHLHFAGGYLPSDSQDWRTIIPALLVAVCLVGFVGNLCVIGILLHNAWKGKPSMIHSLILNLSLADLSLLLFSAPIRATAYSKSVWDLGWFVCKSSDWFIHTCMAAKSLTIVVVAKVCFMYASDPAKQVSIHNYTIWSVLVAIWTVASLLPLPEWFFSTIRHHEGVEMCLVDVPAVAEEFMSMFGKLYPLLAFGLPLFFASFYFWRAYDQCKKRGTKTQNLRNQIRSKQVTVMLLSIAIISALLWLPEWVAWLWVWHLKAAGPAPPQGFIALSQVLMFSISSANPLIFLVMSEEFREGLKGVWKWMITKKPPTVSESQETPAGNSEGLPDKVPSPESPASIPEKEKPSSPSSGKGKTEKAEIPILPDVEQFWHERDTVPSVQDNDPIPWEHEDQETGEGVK
An asterisk follows results filed as active. Shown are actives, neighbours in structure and some others; about 3.5% of the full set was active somewhere.

SMILES	TEAD-YAP inh	MITF inh	FBW7 act	GPR151 activ
O=C1NC2=C(C(=O)OC2)C(c2ccc(F)c(F)c2)N1 (centres undefined)	9	-2	0	2
COc1ccc(-c2nc(C(N)=O)c3[nH]c(=O)n(-c4ccc(C)cc4)c3n2)cc1O	67*	-6	0	0
OCc1cccc(-c2cnn3c(NCCc4cccnc4)ccnc23)c1	89*	1	1	-1
CCN1CCN(C(CC(C)C)c2nnnn2Cc2ccc(F)cc2)CC1 (centres undefined)	53*	-5	0	-1
CC(C)(C)c1ccc(-c2cn(-c3ccccc3)c3[n+]2CCCS3)cc1	84*	4	0	1
C/C(=N/NC(=O)c1ccc([N+](=O)[O-])cc1)c1ccc(O)cc1O	84*	-7	-1	-1
CC1=C(C(=O)NCCc2ccc(S(N)(=O)=O)cc2)C2(CCCCC2)OC1=O	-3	-8	0	1
CC1CCCCC1N1C(=O)C2C(C(=O)Nc3ccc(Cl)c(Cl)c3)C3(C)C=CC2(O3)C1C(=O)NC1CCCCC1 (centres undefined)	-10	12	1	-1
CC(C)(C)c1ccc(C(=O)Nc2nnc(COc3ccccc3)s2)cc1	2	2	0	0
C=CCOC(=O)c1[nH]c2c(c1C)C(=O)CC(c1cc(OC)c(OC)c(OC)c1)C2 (centres undefined)	43*	-4	0	0
Cc1ccccc1NC(=O)Cn1c(C)c(C#N)c2ccccc21	11	0	0	0
CCOC(=O)c1cnc2ccc(C)cc2c1NCCCN1CCOCC1	38*	-20	0	0
c1coc(CN2CCN(Cc3ccncc3)CC2)c1	-12	35	0	1
COC(=O)C1=CN(CC2CCCO2)C=C(C(=O)OC)C1c1cccc(Cl)c1 (centres undefined)	-7	-17	0	1
COc1ccc(O)c(/C=N/NC(=S)Nc2cccnc2)c1	-11	91*	0	-2
NC(C(=O)N1CCC(Nc2ccc3cnccc3c2)CC1)c1ccc(-c2ccccc2)cc1 (centres undefined)	-18	-12	0	-1
Cc1cnc(Nc2ccc(-n3cnc(N4CCOCC4)n3)cc2)cc1Nc1ccccc1C(N)=O	82*	-6	0	4
Cc1nc(-c2cnccn2)sc1C(=O)NCCc1ccccn1	-6	-5	0	-2
Cc1cnc(Nc2ccccc2)nc1Nc1ccc(N2CCOCC2)cc1	62*	3	0	1
Cc1ccccc1NC(=O)C1CCCN1C(=O)Nc1ccccc1 (centres undefined)	10	15	0	-1
CC(=O)Nc1ccc(Nc2nc(N3CCN(c4ccccn4)CC3)nc3c2ncn3-c2ccccc2)cc1	22	4	0	4
Cc1cc(N2CCCCC2)nc(NCCNS(=O)(=O)Cc2ccccc2)n1	55*	4	0	-1
COc1cccc(OC)c1C(=O)N1C[C@@H]2C[C@H]1C(=O)N2c1ccccc1Cl	33*	16	0	-1
CCOC(=O)c1c(C)[nH]c(C(=O)N/N=C\c2ccc(Br)cc2)c1C	56*	3	0	2
CCC(Sc1nc2n[nH]c(C)c2c(=N)n1-c1ccccc1C)C(=O)N1CCOCC1 (centres undefined)	-4	-2	0	0
SMILES	TEAD-YAP inh	MITF inh	FBW7 act	GPR151 activ
O=C(COc1ccc(Cl)cc1)NC(=O)NCc1ccco1	8	-17	0	-1
O=S(=O)(c1ccc2ccccc2c1)N1CCCc2ccccc21	55*	-7	0	0
O=C(C1=NN(c2ccccc2)C(=O)CC1)N1CCCCCC1	-3	-2	0	2
O=C(c1ccccc1)N1CCC(N2CCCCCC2)CC1	10	20	0	-1
O=C(CCn1c(=S)oc2ccccc21)NN1CCOCC1	0	3	0	-1
CCOc1ccc(NC(=O)COc2cccc(C)c2)cc1	4	1	0	0
COc1ccccc1N1CCN(c2nc(NCCO)c3cnn(C)c3n2)CC1	36*	5	0	0
CCOC(=O)C1=CN(c2ccc(C)cc2)C=C(C(=O)OCC)C1c1ccccc1F	4	8	0	-1
Cc1cccc(CN2CCN(C(=O)c3ccccc3F)CC2)c1	7	43	0	2
Oc1ccc(CNc2ccc(Cl)cc2)c2cccnc12	26	49	-1	-2
N#Cc1cc(-c2ccnc(Nc3ccc(CN4CCCCC4)cc3)n2)cc(N2CCOCC2)c1	36*	1	0	0
COc1ccc(-c2nnc3n2N=C(c2ccc(C)cc2)CS3)cc1	52*	1	0	0
c1ccc(Cn2c(C3COc4ccccc4O3)nc3ncc(-c4ccncc4)cc32)cc1 (centres undefined)	47*	-6	0	0
